# Compounds without any hit were thinned out: in the full panel of roughly 83,000, 20% have a hit.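 The test compound was applied at a single concentration to cells in 96-well plates for 48 hours, and percent growth was recorded.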 Values without a mark were called inactive. Activity calls are given as the source filed them. How the source made its calls: active means growth percent below 10; inactive means the rest.
# What was measured:
# Assay in all cases: NCI-60 one-dose screen, 48 h (100 = growth as untreated, 0 = no growth, -100 = all killed)
# Settings in all cases: 10 µM unless noted
# [1] = system: DU-145 prostate
# [2] = system: MALME-3M melanoma
# [3] = system: MDA-MB-231 breast
# [4] = system: RXF 393 renal
# [5] = system: SF-268 CNS
# [6] = system: SF-295 CNS
# [7] = system: UACC-257 melanoma
# [8] = system: M14 melanoma
# [9] = system: HCT-15 colon
# [10] = system: HT29 colon
# [11] = system: SNB-75 CNS
# [12] = system: SNB-19 CNS
# [13] = system: U251 CNS
# [14] = system: PC-3 prostate
# [15] = system: SK-MEL-5 melanoma
# [16] = system: LOX IMVI melanoma
# [17] = system: SK-MEL-28 melanoma
# [18] = system: K-562 leukemia
# [19] = system: SF-539 CNS
# [20] = system: UACC-62 melanoma
Compound,growth [1] [%],growth [2],growth [3],growth [4],growth [5],growth [6] [%],growth [7],growth [8],growth [9] [%],growth [10],growth [11],growth [12] [%],growth [13],growth [14] [%],growth [15],growth [16],growth [17],growth [18],growth [19],growth [20]
O=C(CO[N+](=O)[O-])Nc1ccc(C(=O)/C=C/c2ccc(Cl)cc2)cc1,79.9,79.1%,55%,72.5%,44.9%,105,61.2%,3.46% (active),58.9,-23.4% (active),69.7%,87.9,14.9%,27.6,54.5%,-60.9% (active),86.8%,,,
Cc1ccc2c(NCCCN(C)C)c3c(C)nn(C)c3nc2c1,,52.7%,47.6%,,33.2%,30.2,31.8%,42.5%,29,18%,25.5%,63,,29.2,51.3%,15.5%,57.1%,9.48% (active),36.5%,58.8%
O=C(CCN1CCOCC1)Nc1ccc(Cn2nnc3c2C(=O)c2nnn(Cc4ccc(NC(=O)CCN5CCOCC5)cc4)c2C3=O)cc1,60.6,-69.9% (active),-4.23% (active),65.5%,1.49% (active),50.8,-80.5% (active),35.9%,93.6,1.57% (active),-86.7% (active),27.1,-58.7% (active),,-72.9% (active),-21.9% (active),31.7%,,,-17.3% (active)
CC1(C)CC(=O)C(c2c(-c3ccccc3)[nH]c3[nH]c(=S)[nH]c(=O)c23)=C(O)C1,124,112%,101%,115%,106%,152,80.2%,107%,112,106%,107%,93,105%,83,108%,111%,,,,92.4%
Oc1cccc(Nc2nccc(-c3ccc4ccccc4c3)n2)c1,27.3,68%,37.2%,37.8%,47.3%,25.2,47.3%,8.25% (active),22.2,56.8%,23.3%,,,28.1,32.5%,32.5%,49.5%,,11%,32.9%
CN1C2CCC1/C(=C\c1ccc(Cl)cc1)C1=C2[C@@H](c2ccc(Cl)cc2)C(C#N)=C(N)O1 (stereo partly specified),94.5,88%,104%,68.8%,85%,97.8,85.9%,95.2%,71.9,65.2%,92.4%,,,82.4,88.9%,91.7%,80%,,94.2%,75.7%
COc1ccc(-c2cn3c(-c4ccc(OC)cc4)cnc3c(Oc3ccc4c(C)cc(=O)oc4c3)n2)cc1,29.5,26.7%,6.29% (active),-20.8% (active),65.7%,23.3,29.2%,38.6%,63.4,25.4%,14.3%,,22.6%,17.7,28.6%,8.02% (active),-17.4% (active),,-21.1% (active),50.1%
O=C1C(Cl)=C(Cl)C(=O)c2c1nc1n2CCCC1,96.9,73.2%,96.2%,99.5%,95.9%,100,96%,105%,103,99.7%,126%,96.4,,,98.8%,,113%,,99.9%,93.7%

# From PubChem BioAssay (NCI)
